For nine compounds, growth results are on record in PubChem BioAssay (NCI).

The panel holds about 83,000 compounds, 20% with a hit somewhere; the sample as a whole holds those more often.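 How to read the values: 0–100, growth inhibition (40 = 60% inhibited); 0, no net growth; -100 to 0, cell death (-40 = 40% of starting cells died; -100 = all dead).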 A number with no mark means an inactive call. The source made the active and inactive calls. Rule for the calls: active = growth percent below 10; inactive = the rest.

Some test systems named below: SR leukemia; RPMI-8226 leukemia; OVCAR-8 ovarian; OVCAR-5 ovarian; OVCAR-4 ovarian; IGROV1 ovarian; OVCAR-3 ovarian; HS 578T breast; NCI/ADR-RES ovarian; T-47D breast; BT-549 breast; MDA-MB-435 melanoma; SW-620 colon; MCF7 breast; HCT-116 colon; KM12 colon; HCC-2998 colon; SK-OV-3 ovarian.
Common to all, as to test: NCI-60 one-dose screen, 48 h (100 = growth as untreated, 0 = no growth, -100 = all killed)
Common to all, as to details: 10 µM unless noted

Turning to `Cc1[nH]c2ccc(F)cc2c1CCNC(=O)C1CCN(C(=O)c2ccccc2)CC1`, the growth was 97.3% [25 µM] in the assay with SR leukemia; 10% [25 µM] with RPMI-8226 leukemia; 93.3% [25 µM] in the assay on OVCAR-8 ovarian; 95.1% [25 µM] with OVCAR-5 ovarian; 78.6% [25 µM] with OVCAR-4 ovarian; 82.5% [25 µM] with IGROV1 ovarian. Besides, the growth in the assay on OVCAR-3 ovarian is 98.2% [25 µM]; in the assay with HS 578T breast, 87.7% [25 µM]; with NCI/ADR-RES ovarian, 95.5% [25 µM]; with T-47D breast, 68.9% [25 µM]; with BT-549 breast it was 93.5% [25 µM]; in the assay with MDA-MB-435 melanoma, 96.7% [25 µM]. Besides, the growth was 96.5% [25 µM] with SW-620 colon, 93.9% [25 µM] in the assay with MCF7 breast, 93.3% [25 µM] in the assay on HCT-116 colon and 95.6% [25 µM] in the assay on KM12 colon.
For the compound `COc1ccc(-c2ccc(-c3ccc(C(=N)N)s3)s2)cc1Cl`, the growth in the assay on SR leukemia is -16.5% (active); with RPMI-8226 leukemia, -39.7% (active); in the assay with OVCAR-8 ovarian, -23.3% (active); with OVCAR-5 ovarian it was 68.4%; in the assay on OVCAR-4 ovarian it was 72.5%; in the assay with IGROV1 ovarian it was 5.34% (active). Besides, the growth is -90.6% (active) in the assay with OVCAR-3 ovarian; 87% with HS 578T breast; 27.8% in the assay with NCI/ADR-RES ovarian; 6.3% (active) with T-47D breast; 94.9% with BT-549 breast; -81.4% (active) in the assay with MDA-MB-435 melanoma. Also, the growth in the assay on SW-620 colon is -78.7% (active); in the assay on MCF7 breast it was -66.2% (active); with HCT-116 colon, -95.8% (active); in the assay on HCC-2998 colon, 9.04% (active); in the assay on KM12 colon, -86.1% (active).
With `N=C(N)c1ccc(-c2ccc(-c3ccc(-c4cccs4)s3)s2)cc1`, the growth in the assay on SR leukemia is 81.6%; in the assay with RPMI-8226 leukemia it was 61%; with OVCAR-8 ovarian, 101%; in the assay on OVCAR-5 ovarian, 97.8%; in the assay on OVCAR-4 ovarian it was 90.7%; in the assay on IGROV1 ovarian, 96.2%. Moreover, the growth in the assay with OVCAR-3 ovarian was 94.7%; with HS 578T breast it was 99.3%; in the assay on NCI/ADR-RES ovarian, 98.6%; in the assay with T-47D breast it was 76%; with BT-549 breast, 99.5%; with MDA-MB-435 melanoma, 103%. The growth with SW-620 colon was 99.6%; in the assay with MCF7 breast, 84%; with HCT-116 colon it was 93.6%; in the assay on HCC-2998 colon it was 98.7%; in the assay on KM12 colon, 96.8%.
Regarding `Clc1cc(Cl)c2nc(-c3ccc(-c4ccc(/C=N/NC5=NCCN5)cc4)s3)cn2c1`, the growth in the assay on SR leukemia is 11.2%; in the assay with RPMI-8226 leukemia, 37.6%; with OVCAR-8 ovarian it was 97.9%; in the assay on OVCAR-5 ovarian it was 104%; in the assay on OVCAR-4 ovarian, 85.6%; with IGROV1 ovarian it was 84.3%. The growth with OVCAR-3 ovarian was 97.9%; with HS 578T breast, 86.6%; in the assay with NCI/ADR-RES ovarian it was 97.7%; with T-47D breast it was 79.6%; in the assay with BT-549 breast it was 90.9%; with MDA-MB-435 melanoma, 99.3%. For the same compound, the growth with SW-620 colon was 79.2%; in the assay on MCF7 breast, 57.8%; in the assay with HCT-116 colon, 86.3%; in the assay on HCC-2998 colon it was 105%; with KM12 colon, 93%.
As for `Clc1cc(Cl)cc(-c2ccc(-c3ccc(/C=N/NC4=NCCN4)cc3)s2)c1`, the growth is 8.3% (active) in the assay on SR leukemia; 9.95% (active) in the assay on RPMI-8226 leukemia; 85% with OVCAR-8 ovarian; 95.2% with OVCAR-5 ovarian; 81% in the assay with OVCAR-4 ovarian; 43.3% with IGROV1 ovarian. In addition, the growth with OVCAR-3 ovarian is 14.2%; in the assay with HS 578T breast it was 82.1%; in the assay with NCI/ADR-RES ovarian it was 45.6%; in the assay on T-47D breast it was 56.4%; in the assay on BT-549 breast it was 94.3%; in the assay on MDA-MB-435 melanoma it was 25.8%. Further, the growth in the assay with SW-620 colon is -59.7% (active); in the assay on MCF7 breast it was 16%; with HCT-116 colon, -10.4% (active); with HCC-2998 colon, 19.3%; in the assay with KM12 colon, -2.85% (active).
On to `COc1ccc(C(=O)N2NC(=O)/C(=C/c3ccccc3F)N=C2c2ccccc2)cc1`, for which the growth in the assay on SR leukemia is 104%; in the assay on RPMI-8226 leukemia, 119%; with OVCAR-8 ovarian it was 101%; in the assay on OVCAR-5 ovarian, 108%; in the assay on SK-OV-3 ovarian, 112%; with IGROV1 ovarian, 107%. The growth in the assay on OVCAR-3 ovarian was 114%; with HS 578T breast, 110%; in the assay on NCI/ADR-RES ovarian, 105%; in the assay with T-47D breast, 97.2%; with BT-549 breast it was 106%; in the assay on MDA-MB-435 melanoma, 106%. Also, the growth is 111% with SW-620 colon; 91.2% in the assay on MCF7 breast; 102% with HCT-116 colon; 97.8% with HCC-2998 colon; 106% in the assay on KM12 colon.
As to `Cc1ccc(-c2nc(C(Cl)Cl)n3nc(-c4ccccc4)cc3n2)cc1`, the growth is 87.6% with SR leukemia; 2.55% (active) in the assay with RPMI-8226 leukemia; 35.3% in the assay on OVCAR-8 ovarian; 120% in the assay with OVCAR-5 ovarian; 48% in the assay with OVCAR-4 ovarian; 56.4% in the assay on IGROV1 ovarian. Besides, the growth in the assay with OVCAR-3 ovarian was -83.7% (active); with HS 578T breast it was 31.5%; in the assay with NCI/ADR-RES ovarian it was 18.8%; in the assay on T-47D breast, -6.55% (active); with BT-549 breast, 70.8%; with MDA-MB-435 melanoma, 15.4%. Also, the growth in the assay on SW-620 colon was -22.4% (active); with MCF7 breast it was 18.9%; in the assay with HCC-2998 colon, 23.3%; in the assay on KM12 colon it was 0.685% (active).
`CCCCCCN1CSC(=S)N(CCCCCC)C1`: the growth in the assay with SR leukemia was 104%; with RPMI-8226 leukemia, 86.5%; in the assay on OVCAR-8 ovarian it was 103%; with OVCAR-5 ovarian, 112%; with SK-OV-3 ovarian, 107%; in the assay with IGROV1 ovarian it was 101%. In addition, the growth in the assay on OVCAR-3 ovarian was 109%; in the assay on HS 578T breast it was 105%; with NCI/ADR-RES ovarian it was 89.9%; in the assay with T-47D breast, 96.4%; with BT-549 breast it was 100%; in the assay with MDA-MB-435 melanoma, 97.6%. Also, the growth is 94.2% in the assay on SW-620 colon; 102% in the assay on MCF7 breast; 86% in the assay with HCT-116 colon; 96.6% in the assay on HCC-2998 colon; 103% in the assay on KM12 colon.
Regarding `O=C1NC(=C(Cl)Cl)/C(=N/S(=O)(=O)N2CCC(C3(C(F)(F)F)N=N3)CC2)N1`, the growth was 13.3% with SR leukemia; 23.9% in the assay on RPMI-8226 leukemia; 96.2% in the assay with OVCAR-8 ovarian; 105% in the assay on OVCAR-5 ovarian; 98.1% in the assay with OVCAR-4 ovarian; 43.5% with IGROV1 ovarian. Besides, the growth is 40% with OVCAR-3 ovarian; 95.8% in the assay with HS 578T breast; 106% in the assay on NCI/ADR-RES ovarian; 47.5% in the assay with T-47D breast; 99.4% with BT-549 breast; 70.7% with MDA-MB-435 melanoma. The growth in the assay on SW-620 colon is -36.4% (active); in the assay with MCF7 breast it was 74.6%; in the assay with HCT-116 colon it was 95.4%; with HCC-2998 colon, 60.5%; in the assay on KM12 colon, 93.7%.
